The panel holds about 83,000 compounds, 20% with a hit somewhere; the sample as a whole holds those more often.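 Values shown are percent growth following 48 h exposure of cells in 96-well plates to a single concentration of compound; below 10 was considered active.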 Values without a mark were called inactive. Activity calls are given as the source filed them.
Legend:
Experiment in all cases: NCI-60 one-dose screen, 48 h (100 = growth as untreated, 0 = no growth, -100 = all killed)
Settings in all cases: 10 µM
SR leukemia = system: SR leukemia
RPMI-8226 leukemia = system: RPMI-8226 leukemia
OVCAR-8 ovarian = system: OVCAR-8 ovarian
OVCAR-4 ovarian = system: OVCAR-4 ovarian
SK-OV-3 ovarian = system: SK-OV-3 ovarian
OVCAR-3 ovarian = system: OVCAR-3 ovarian
HS 578T breast = system: HS 578T breast
NCI/ADR-RES ovarian = system: NCI/ADR-RES ovarian
T-47D breast = system: T-47D breast
BT-549 breast = system: BT-549 breast
MDA-MB-435 melanoma = system: MDA-MB-435 melanoma
SW-620 colon = system: SW-620 colon
MCF7 breast = system: MCF7 breast
HCT-116 colon = system: HCT-116 colon
HCC-2998 colon = system: HCC-2998 colon
KM12 colon = system: KM12 colon
IGROV1 ovarian = system: IGROV1 ovarian
OVCAR-5 ovarian = system: OVCAR-5 ovarian

SMILES	growth (SR leukemia)	growth (RPMI-8226 leukemia)	growth (OVCAR-8 ovarian)	growth (OVCAR-4 ovarian)	growth (SK-OV-3 ovarian)	growth (OVCAR-3 ovarian)	growth (HS 578T breast)	growth (NCI/ADR-RES ovarian)	growth (T-47D breast)	growth (BT-549 breast)	growth (MDA-MB-435 melanoma)	growth (SW-620 colon)	growth (MCF7 breast)	growth (HCT-116 colon)	growth (HCC-2998 colon)	growth (KM12 colon)	growth (IGROV1 ovarian)	growth (OVCAR-5 ovarian)
Cc1nc2cc(-n3c(-c4ccc(F)cc4)nc4ccccc4c3=O)ccc2n1Cc1ccccc1	-7.66% (active)	37.5%	13%	-18.3% (active)	58.8%	-18.7% (active)	5.86% (active)	6.09% (active)	-29% (active)	2.3% (active)	-32.6% (active)	11.6%	-24.9% (active)	-18.8% (active)	61.7%	18.7%		
S=C(Cc1ccc(-c2ccccc2)cc1)N1CCOCC1	101%	96.5%	102%	101%	102%	104%	97.8%	103%	85.5%	96.6%	98.6%	103%	95.3%	98.6%	103%	99.3%	113%	
c1ccc(OCCC[P+](c2ccccc2)(c2ccccc2)c2ccccc2)cc1		-27.6% (active)	7.15% (active)	8.32% (active)	19.6%	7.59% (active)	43.3%	93.3%	13.3%	11%	0.653% (active)	18.9%	4.3% (active)	6.18% (active)	14.3%	6.18% (active)	10.5%	29%
S=c1c2ncccc2c(-c2ccccn2)nn1Cc1ccccn1	87.2%	97.9%	106%	97.2%	93.5%	115%	111%	103%	75.5%	79.7%	100%	109%	90.7%	62%	91.9%	103%		
CCN(CC)CC(O)CNc1ccnc2cc(Cl)c(Cl)cc12 (stereo not drawn)	28.4%	90.3%	84.3%	85.9%	106%	92.5%	103%	87.1%	93.1%	88.9%	96.8%	97.3%	79.5%	64.2%	102%	94.2%	91.1%	
O=[N+]([O-])c1ccc2c(c1)Cc1cc(I)ccc1-2	92.4%	98.4%	118%	117%	123%	110%	101%	104%	105%	94.2%	98.1%		85%	96.2%	103%	105%	104%	
Cc1cc(C(C)(C)CC(C)(C)C)ccc1OCCOCC[N+](C)(C)Cc1ccccc1	-62.5% (active)	-20% (active)	18.7%	2.92% (active)	11%	12.9%	-9.66% (active)	103%	7.06% (active)	-99% (active)	-87% (active)	-80.6% (active)	-90.7% (active)	-97.4% (active)	-60.6% (active)	-92.5% (active)	-76.8% (active)	
CCN(CCCNC(=O)Cc1cc(=O)oc2cc(N(C)C)ccc12)CCNc1ccnc2cc(Cl)ccc12	1.46% (active)	54.7%	83.9%	81.7%	116%	106%	98.3%	109%	123%		46.7%	74.9%	66%	53.3%	79.5%	92.7%	94%	
CCOC(=O)c1sc(NC(=O)c2cc(OC)c(OC)c(OC)c2)nc1C	79%	83%	99.3%	113%	152%	103%	80.8%	103%	118%		102%	98.1%	87.5%	111%	57.4%	99.3%	-10.1% (active)	
COc1ccc(-c2nnc(COc3ccc(NC(=O)Nc4cccc(C(F)(F)F)c4)cc3F)o2)cc1	3.93% (active)	33.6%	49.1%	61.4%	103%		67.3%		34.8%	82.7%	61.6%	54.3%	88.7%	56.7%	50.9%	24%	68.8%	
